# HPGD inh: HPGD (human) dehydrogenase inhibition; P15428; purified HPGD, NADH fluorescence kinetic, PGE2 substrate; Potency, µM, hits mostly inhibitors; 150,000 tested, 4.3% active
#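 NADH formation kinetics: reaction with 30 uM PGE2 and 1 mM NAD+ (final), 20 nM enzyme, Tris-HCl pH 8 with Tween 20, after 15 min compound preincubation at room temperature. Fluorescence change, last versus first of five reads.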
# ALDH1A1 block: blocks purified human ALDH1A1 activity. P00352. 220,000 tested, 7.3% active. Purified ALDH1A1, NADH fluorescence, propionaldehyde substrate. Potency, µM (highest dose often 75.3 µM), most hits filed as inhibitors. AID 1030
# Target sequence (P00352 whole entry, looked up): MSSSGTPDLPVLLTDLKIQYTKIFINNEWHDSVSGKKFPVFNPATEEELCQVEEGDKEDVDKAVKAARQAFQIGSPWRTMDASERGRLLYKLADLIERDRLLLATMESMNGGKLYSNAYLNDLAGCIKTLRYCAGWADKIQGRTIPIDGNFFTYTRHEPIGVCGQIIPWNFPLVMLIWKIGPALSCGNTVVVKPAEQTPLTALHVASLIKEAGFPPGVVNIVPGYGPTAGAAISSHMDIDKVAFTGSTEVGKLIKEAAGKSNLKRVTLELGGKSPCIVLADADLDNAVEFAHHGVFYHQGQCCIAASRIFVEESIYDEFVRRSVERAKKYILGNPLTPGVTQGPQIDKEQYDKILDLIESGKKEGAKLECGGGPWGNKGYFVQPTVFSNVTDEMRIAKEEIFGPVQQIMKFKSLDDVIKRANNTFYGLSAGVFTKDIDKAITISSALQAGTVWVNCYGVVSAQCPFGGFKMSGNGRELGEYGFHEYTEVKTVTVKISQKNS
# IMPase inh: cell-permeable inhibitors of inositol monophosphatase (IMPase); CHO-M1 cells, IP1 accumulation, HTRF TR-FRET ratio; 120,000 tested, under 10 active; inhibition (IP1 accumulation), % at 46.1 µM; active = well fitted curve in the direction sought with a large enough effect in the signal ratio, not every such curve was filed as active; inconclusive = small, poorly fitted or top-dose-only effect, or a change in a side signal; inactive = no such curve, though single readings can be large or run the other way; the % refers to the signal ratio;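 note: cells stimulated with carbachol in lithium chloride buffer; higher means more IMPase inhibition seen as more IP1 and lower FRET ratio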
#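 Cellular IMPase inhibition is scored as a rise in cytosolic IP1, detected by competitive TR-FRET between d2-labelled IP1 and a europium anti-IP1 antibody. M1-expressing CHO cells were stimulated with carbachol for 30 min at 37C, with lithium (50 mM LiCl) present in the buffer.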
# A number is an active result; - = inactive; ? = inconclusive; . = not tested or not shown; [ ] = dose if it differs, or a comment. An excerpt weighted towards active compounds, which were near 9% of everything screened. Unless noted, calls come from the whole dose curve; as a rule, active = well fitted inhibition curve with a large enough effect (not every such curve was filed as active); inconclusive = small, poorly fitted or top-dose-only effect, or another doubt; inactive = no such curve, though single readings can be large or run the other way.
SMILES,HPGD inh,ALDH1A1 block,IMPase inh
O=C(c1cc(-c2ccc(Cl)c(Cl)c2)on1)N1CCN(c2ccccc2)CC1,-,-,-
CCOc1ccc(NC(=S)Nc2cccc3cnccc23)cc1,-,32µM,-
O=C(Oc1ccc(-c2cnc3ccccc3n2)cc1)c1cc([N+](=O)[O-])ccc1Cl,-,0.224µM,-
Cc1noc(C)c1S(=O)(=O)N1CCc2nc(COc3ccccc3)c3c(c2C1)CO[C@@H](C)C3,-,-[13.5 µM],.
CC(=O)c1cccc(NC(=O)c2c(C)nn(-c3ccccc3)c2Cl)c1,.,-,.
CCC(C(=O)Nc1cc(C)ccc1OC)n1nnc(C(=O)OC)c1C(=O)OC (stereo not given),.,.,-
CCC(C)n1c(=N)c(C(=O)NC2CCCCC2)cc2c(=O)n3ccccc3nc21 (stereo not given),.,.,-
Cc1ccccc1C(=O)NNC(=S)NC(=O)c1cccnc1,-,25µM,.
COc1ccc2c(c1)O[C@H](c1ccc3c(c1)OCO3)[C@@H](OC(=O)NS(=O)(=O)c1ccc(F)cc1)C2=O,-,-,.
Cc1c(NC(=O)C(C)n2cc([N+](=O)[O-])cn2)c(=O)n(-c2ccccc2)n1C (stereo not given),.,-,.
COc1cc(CCC(=O)OCC(=O)Nc2cccc(S(=O)(=O)N(C)C)c2)cc(OC)c1OC,-,-,.
CC(=O)C1=C(C)NC(SCC(=O)c2ccc(-c3ccccc3)cc2)=C(C#N)C1c1cccnc1 (stereo not given),-,-,-
CCn1cc(C(=O)OC)c(=O)c2ccc(C)nc21,.,-,.
COC(=O)CCc1n[nH]c(=O)[nH]c1=O,-,-,-
Cc1cc(=O)[nH]c(N/N=C/C2=C(N3CCOCC3)C(=C\c3ccc(Cl)cc3)/CC2)n1,-,11.2µM,.
CC(C)Cn1c(N)c(C(=O)CCl)c(=O)n(C)c1=O,-,8.91µM,.
CCC(=O)OCC(=O)[C@@]1(OC(=O)CC)[C@@H](C)C[C@@H]2[C@H]3CCC4=CC(=O)C=C[C@]4(C)[C@@]3(F)[C@@H](O)C[C@@]21C,-,-,.
COc1ccccc1N1CCN(C(=O)c2cc3c(s2)CCC3)CC1,-,20µM,-
CC1(C)CC(=O)c2c(oc3cc(O)c(O)cc23)C1,6.3µM,2µM,-
COc1ccc(-c2cc(C(=O)N3CC4(C)CC3CC(C)(C)C4)no2)cc1 (stereo not given),35µM,-,-
COc1ccc(OC)c(C(=O)C2COC(=O)C2)c1 (stereo not given),-,-,-
Cc1nn(C)cc1C(C)NCc1c(C(=O)N2CCCCCCC2)nc2ccc(Cl)cn12 (stereo not given),.,3.16µM,.
CN(C)C(=O)COC(=O)c1cccc(CN2C(=O)c3ccccc3C2=O)c1,.,-,.
COc1ccc(Nc2cc(C)nc3ncnn23)c(OC)c1,15.8µM,-,-
COc1ccccc1/C=C/C(=O)NCc1cccnc1,.,-,.
SMILES,HPGD inh,ALDH1A1 block,IMPase inh
O=C(O)c1ccc2c(c1)ncn2C1CCCCC1,-,-,-[1.84 µM]
O=C(NC12CC3CC(CC(C3)C1)C2)c1ccc(-c2cccc(Cl)c2)o1,-,?,-
CC1(C)CC(=O)C(N=Nc2cc(Cl)c(Cl)c(Cl)c2)=C(O)C1,-,5µM,-
COc1ccc(N2CC(C(=O)NCCc3ccc(OC)c(OC)c3)CC2=O)cc1 (stereo not given),-,-,-
O=[N+]([O-])c1ccccc1-c1ccc(/C=N/n2cnnc2)o1,16µM,-,-
COc1ccc([N+](=O)[O-])cc1N(CC(=O)NC(C(C)C)C(C)C)S(C)(=O)=O,.,-,.
COc1cccc(-c2nc(S(=O)(=O)c3ccccc3)c(NCc3ccccc3)o2)c1,.,.,-
CCCn1nnc(NC(=O)C(c2ccccc2)c2ccccc2)n1,-,-,-
Cc1ccc(Sc2ccc(NC(=O)CCl)cc2)cc1C,?,2µM,.
Cc1ccc2nc(C3CCCN(C(=S)Nc4ccccc4C)C3)[nH]c2c1 (stereo not given),-,-,-
CN(C)c1ccc(/C=N/NC(=O)c2cccc(C(=O)N/N=C/c3ccc(N(C)C)cc3)n2)cc1,.,-,.
COc1ccccc1NC(=S)Nc1cccc2cnccc12,-,25µM,-
CCCOc1ccc(/C(O)=C2/C(=O)C(=O)N(CCCN3CCOCC3)C2c2ccncc2)cc1 (stereo not given),?,?,-
O=C(NCCCN1CCOCC1)c1ccc(CSc2ccc(Cl)cc2)cc1,.,-,.
Cc1cc(NC(=O)CN2CCC(O)CC2)nc2c1c(=O)oc1ccccc12,.,.,-
COc1ccc(CCNC(=O)COC(=O)C23CC4CC(CC(C4)C2)C3)cc1,-,22µM,-
CCOC(=O)c1c(NC(=O)c2ccco2)sc2c1CCCCC2,?,?,-
Nc1ccccc1-c1nnc(SCc2ccccc2Cl)[nH]c1=O,-,-,-
CCOc1ccccc1-n1nnnc1SCC(=O)NC(=O)Nc1ccc2c(c1)OCCO2,-,12.6µM,-
CC(C)c1ccc(N2C(=O)CC(Sc3ncn[nH]3)C2=O)cc1 (stereo not given),16µM,0.13µM,-
Cc1ccc(O)c(N=NC2=C(O)CC(C)(C)CC2=O)c1,-,6.3µM,.
Cn1c(COc2ccc(Cl)cc2)nnc1SCc1ncc(-c2ccccc2)o1,-,20µM,-
COc1cccc(CN2CCCC(C(=O)c3ccc4c(c3)OCO4)C2)c1O (stereo not given),.,-,.
CC(=O)N/N=C(\C)CC(=O)Nc1cccc2c1CCCC2,.,-,.
CCOC(=O)c1cnc(-c2ccccc2)nc1Oc1ccc(OC)cc1,.,11µM,.
SMILES,HPGD inh,ALDH1A1 block,IMPase inh
Cc1ccccc1NC(=O)c1c(C)nn(-c2ccccc2)c1Cl,28µM,?,.
O=C(CSC1=NCCS1)N1CCCC1,-,-,-
Cn1c(=O)c(C(=O)CCl)c(N)n(CC2CC2)c1=O,-,20µM,.
COc1ccccc1CN1CCC2(CC1)CCN(C(=O)c1ccncc1)CC2,-,-,.
c1ccc(CN2CCN(C(c3ccccc3)c3nnnn3Cc3ccccc3)CC2)cc1 (stereo not given),-,-,-
Cc1ccc(C=C2C(=O)c3ccccc3C2=O)s1,13µM,0.5µM,-
O=C(O)C1C2C=CC(C2)C1C(=O)NC1CCS(=O)(=O)C1 (stereo not given),-,22.4µM,-
CCc1cccc(NC(=O)CSc2nc3c(c(=O)[nH]2)CCCC3)c1,10µM,-,.
CC(C)NC(=O)CN1C(=O)C(=O)c2ccccc21,-,-,-
Cc1cc(C(=O)CN2C(=O)NC3(CCCc4ccccc43)C2=O)c(C)n1Cc1ccccc1 (stereo not given),-,?,-
CCCCCCCC/C=C\CCCCCCCC(=O)NCCCC(=O)O,-,-,.
Cc1c(-c2nc(N)nc(C3CC3)c2C)nc(N)nc1C1CC1,-,-[13.5 µM],.
Cc1ccc(S(=O)(=O)c2cnc(-c3ccccc3)nc2N2CCN(C)CC2)cc1,.,2.24µM,.
COc1cc2oc(=O)cc(-c3ccc(-c4sccc4C=O)cc3)c2c(OC)c1OC,-,-,.
COCCCNC(=O)Cn1c(=O)n(CCCCCC(=O)NCc2ccc3c(c2)OCO3)c(=O)c2sccc21,.,-,.
CC(C)CNC(=O)c1cc(-c2ccc(Cl)c(Cl)c2)on1,-,-,-
COc1ccc(-c2nc3n(c(=O)c2C#N)CCS3)cc1,.,-,.
CCCCn1c(N)c(N(CC)C(=O)c2cc(Br)ccc2Cl)c(=O)[nH]c1=O,.,-,.
CCCOc1ccc(-c2nn(-c3ccccc3)cc2/C=C2\SC(N)=NC2=O)cc1,?,-,.
CSc1cc(/C=N/O)c(SC)s1,11µM,?,-
COc1ccc(/C=C2/N=C(SCC(=O)Nc3cc(C)on3)N(c3ccccc3)C2=O)cc1,-,-,-
CCc1nnc(NC(=O)CSc2nnnn2C)s1,?,-,-
COc1cccc(NC(=O)COC(=O)c2ccccc2C(=O)N2CCN(c3ccccc3)CC2)c1,.,-,.
O=C(Cc1ccccc1)c1ccc2c(c1)OCCO2,.,-,.

# Bioassay records: PubChem BioAssay, National Center for Advancing Translational Sciences (NCATS)
